Compound activity from PubChem BioAssay.
Hits are enriched below; roughly 4.6% of the tested compounds scored in any of these assays.
ADAM17 inh = ADAM17 inhibitors, primary screen, biochemical, QFRET; inhibition, % at 6.95 µM; Disintegrin and metalloproteinase domain-containing protein 17 (Homo sapiens), P78536; 370,000 compounds, 0.83% hits; recombinant ADAM17, EDANS/DABCYL FRET peptide cleavage; AID 720648, 2013;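 active = inhibition above the mean of compounds lying between control limits plus 3 SD, set per campaign, cut at about 8.5% in these data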;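 note: 0% = DMSO-only wells as the low control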
Target sequence (P78536 215-824 limits assumed): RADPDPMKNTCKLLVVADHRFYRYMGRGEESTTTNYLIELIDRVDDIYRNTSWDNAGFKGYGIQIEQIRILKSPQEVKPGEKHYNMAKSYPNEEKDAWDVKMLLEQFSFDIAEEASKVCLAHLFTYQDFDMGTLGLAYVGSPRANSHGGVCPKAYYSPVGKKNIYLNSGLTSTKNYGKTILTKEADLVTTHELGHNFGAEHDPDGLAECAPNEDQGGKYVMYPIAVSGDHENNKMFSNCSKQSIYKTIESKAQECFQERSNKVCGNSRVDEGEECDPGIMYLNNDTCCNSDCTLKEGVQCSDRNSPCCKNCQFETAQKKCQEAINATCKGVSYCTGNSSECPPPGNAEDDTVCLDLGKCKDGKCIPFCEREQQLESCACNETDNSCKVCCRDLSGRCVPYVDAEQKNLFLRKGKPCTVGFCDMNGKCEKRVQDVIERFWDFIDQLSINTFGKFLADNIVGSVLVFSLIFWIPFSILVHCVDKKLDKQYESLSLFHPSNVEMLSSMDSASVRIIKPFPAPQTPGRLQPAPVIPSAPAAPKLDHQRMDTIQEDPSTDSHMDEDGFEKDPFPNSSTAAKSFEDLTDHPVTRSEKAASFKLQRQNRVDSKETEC
FAS TE block = FAS thioesterase domain inhibitors, primary screen, biochemical, fluorescence intensity, uHTS. recombinant FAS-TE, OMFH fluorogenic substrate, fluorescence endpoint. inhibition, % at 15 µM. 360,000 compounds, 0.67% hits. AID 602261, 2012;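 active = compounds whose normalised, plate-corrected inhibition of enzyme fluorescence in the single-dose primary screen is 50% or more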;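 note: 0% = DMSO with enzyme and 100% = substrate without enzyme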
GRIN3A LBD mod = binders of NR3A ligand-binding domain, primary screen, biophysical, differential scanning fluorimetry, uHTS; 340,000 compounds, 2.5% hits; NR3A LBD differential scanning fluorimetry, Tm shift; 0% = protein alone, 100% = glycine-bound protein; Glutamate receptor ionotropic, NMDA 3A (GRIN3A) ligand-binding domain; Tm shift relative to glycine control, % at 25 µM;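 active = melting temperature shift of at least 10% of the positive control shift, at one fixed dose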
ADAM10 inh = human ADAM10 inhibitors, primary screen, biochemical, QFRET, HTS; inhibition, % at 7 µM; 370,000 compounds, 0.62% hits; recombinant ADAM10, EDANS/DABCYL FRET peptide cleavage, 3 h; Disintegrin and metalloproteinase domain-containing protein 10 (Homo sapiens), O14672;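 active = inhibition above a per-campaign cutoff equal to the mean of compounds falling between control-based bounds plus 3 SD, cut at about 20% in these data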;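 note: 0% = DMSO wells while the 100% control is not disclosed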
proKLK7 act = proKLK7 zymogen activators, primary screen, biochemical, fluorescence intensity. AID 652039, 2013. Kallikrein-7 (Homo sapiens), P49862. activation, % at 7 µM. 370,000 compounds, 0.9% hits. purified proKLK7, EDANS-DABCYL substrate fluorescence; 100% is mature enzyme control, 0% vehicle;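 active = activation above the mean of all tested compounds plus 3 SD, computed per campaign excluding outliers beyond control limits, cut at about 13% in these data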
ADAM10 counter = ADAM10 inhibitors, counter-screen for ADAM17 exosite inhibitor project, biochemical, FRET, human ADAM10. shares compounds with ADAM17 inh. 2,900 compounds, 47% hits. inhibition, % at 6.95 µM. recombinant ADAM10, EDANS/DABCYL FRET peptide cleavage, 3 h;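 active = mean inhibition over the triplicate runs exceeds the activity threshold set in the earlier primary screen, cut at about 20% in these data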;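 note: 0% = DMSO wells and 100% = marimastat wells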
ADAM17 confirm = ADAM17 inhibitors, hit retest, confirmation, biochemical, QFRET peptide cleavage; shares compounds with ADAM17 inh; inhibition, % at 6.95 µM; recombinant ADAM17, EDANS/DABCYL QFRET peptide cleavage; 2,900 compounds, 65% hits;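 active = mean inhibition across replicates above the hit cutoff set in the primary screen, cut at about 8.5% in these data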;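 note: 0% = DMSO wells and 100% = marimastat wells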
An asterisk follows results filed as active; . = no result given.

SMILES | ADAM17 inh | FAS TE block | GRIN3A LBD mod | ADAM10 inh | proKLK7 act | ADAM10 counter | ADAM17 confirm
O=C(CSc1nc2cc(Cl)ccc2s1)c1cc2ccccc2o1 | 12* | 21 | -3 | 17 | 0 | 5 | 5
CCN(CC)C(=O)CC[C@@H]1CC[C@]2(CCCN(Cc3cccnc3)C2)O1 | -3 | . | . | -7 | 0 | . | .
CC(C)NC(=O)c1ccccc1S(=O)(=O)c1ccccc1C#N | -1 | -3 | -1 | -2 | 0 | . | .
CC1(Cc2ccccc2Cl)C(=O)Nc2ccc(OC(F)(F)F)cc21 (stereo not given) | 13* | 28 | . | 13 | 0 | 21* | 13*
CC(C)C[C@H]1COc2cccc(F)c2S(=O)(=O)N1Cc1cn(Cc2ccc(F)cc2)nn1 | -2 | . | . | 2 | 0 | . | .
Cc1nc(N2CCCCC2)c2c(C)c(C(=O)Nc3ccc4c(c3)OCCO4)sc2n1 | 9.6* | 22 | 2 | 11 | -4 | 16 | 11*
COC(=O)C1=C(C)N(Cc2ccc(C(F)(F)F)cc2)C(=NCc2ccc3c(c2)OCO3)NC1c1cccc(Cl)c1 (stereo not given) | 4 | . | . | 9 | 0 | . | .
CN(C)/C=C/C(=O)c1ccc([N+](=O)[O-])c(CS(=O)(=O)c2ccccc2)c1 | 9.3* | 7 | 2 | 16 | 0 | 9 | 8.7*
O=C(CSc1nnc(NC(=O)c2cccc(F)c2)s1)NCc1ccco1 | 8.6* | -7 | 4 | 7 | 0 | -7 | -2
O=C(CSc1nnc(SCc2cccc3ccccc23)s1)N/N=C/c1c[nH]c2ccccc12 | 12* | 28 | 22* | 16 | -1 | 17 | 9.9*
C/C(=N\OCC(=O)Nc1ccc(F)c(F)c1F)c1cc2ccccc2o1 | 0 | 48 | -8 | 4 | 0 | . | .
Cn1nc(C(C)(C)C)cc1C(=O)NCC1CCN(C(=O)C(=O)c2cc3ccccc3o2)CC1 | 0 | . | . | 0 | 0 | . | .
COc1ccccc1N1CCN(C(=O)c2ccccc2Oc2ccccc2)CC1 | 15* | 6 | 0 | 13 | 0 | -2 | 0
Cc1ccc(C)c(OCCC(=O)OCC(=O)Nc2cccc(S(=O)(=O)N3CCCC3)c2)c1 | 8.8* | 17 | -1 | 19 | 1 | 25* | 13*
CC(C)c1cc(C(=O)N(C2CCCCC2)C2CCCCC2)no1 | -5 | . | . | -9 | 0 | . | .
O=C(NCc1ccccc1)C1=C[C@H](c2ccc(C(F)(F)F)cc2)C[C@H](OCc2ccc(CO)cc2)O1 | 14* | 28 | 0 | 17 | 1 | 19 | 7
CC(=O)N1CC(C)Sc2ccc(S(=O)(=O)NCCc3ccc(C)cc3)cc21 (stereo not given) | 9.3* | 10 | 0 | 11 | 0 | 1 | 6
COc1cc2[nH]c3c(=O)n(CCN(C(C)C)C(C)C)cnc3c2cc1OC | -76 | -3 | 1 | -223 | 6 | . | .
Cc1ccc(N(CC(=O)Nc2cc(Cl)ccc2Oc2ccccc2)S(C)(=O)=O)c(C)c1 | 13* | 32 | -8 | 16 | 1 | 41* | 22*
O=C(NC1CCCCN(Cc2cccc(C(F)(F)F)c2)C1=O)c1ccc(F)c(F)c1 (stereo not given) | 0 | . | . | 4 | 0 | . | .
Cc1ccc(C)c(Nc2nc3c(S(=O)(=O)c4ccccc4)nnn3c3ccccc23)c1 | -1 | 5 | 0 | 10 | -1 | . | .
